# Results taken from PubChem BioAssay AID436 (Emory University Molecular Libraries Screening Center, 2006).
# In all, about 72,000 compounds went through this assay and about 350 (0.49%) were called active.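 How the source made its calls: active means activity remaining at or below 50% of control, provided the compound also passes the data quality filters; inactive means the rest, including low values that fail the filters.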 The full list was thinned out, with actives kept by preference.
# Biological target: Ubiquitin carboxyl-terminal hydrolase BAP1 (Homo sapiens) (UniProt Q92560)
# Experiment: inhibitors of BAP1 deubiquitinase, primary screen, biochemical, Ub-AMC fluorescence, kinetic (AID 436);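 further: 100% = DMSO wells rate and 0% = substrate alone blank rate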
# Conditions: recombinant BAP1, Ub-AMC hydrolysis fluorescence kinetic; at 20 µM; stronger effect = lower value
# Ubiquitin carboxyl-terminal hydrolase BAP1 (Homo sapiens), sequence (Q92560 whole entry, looked up): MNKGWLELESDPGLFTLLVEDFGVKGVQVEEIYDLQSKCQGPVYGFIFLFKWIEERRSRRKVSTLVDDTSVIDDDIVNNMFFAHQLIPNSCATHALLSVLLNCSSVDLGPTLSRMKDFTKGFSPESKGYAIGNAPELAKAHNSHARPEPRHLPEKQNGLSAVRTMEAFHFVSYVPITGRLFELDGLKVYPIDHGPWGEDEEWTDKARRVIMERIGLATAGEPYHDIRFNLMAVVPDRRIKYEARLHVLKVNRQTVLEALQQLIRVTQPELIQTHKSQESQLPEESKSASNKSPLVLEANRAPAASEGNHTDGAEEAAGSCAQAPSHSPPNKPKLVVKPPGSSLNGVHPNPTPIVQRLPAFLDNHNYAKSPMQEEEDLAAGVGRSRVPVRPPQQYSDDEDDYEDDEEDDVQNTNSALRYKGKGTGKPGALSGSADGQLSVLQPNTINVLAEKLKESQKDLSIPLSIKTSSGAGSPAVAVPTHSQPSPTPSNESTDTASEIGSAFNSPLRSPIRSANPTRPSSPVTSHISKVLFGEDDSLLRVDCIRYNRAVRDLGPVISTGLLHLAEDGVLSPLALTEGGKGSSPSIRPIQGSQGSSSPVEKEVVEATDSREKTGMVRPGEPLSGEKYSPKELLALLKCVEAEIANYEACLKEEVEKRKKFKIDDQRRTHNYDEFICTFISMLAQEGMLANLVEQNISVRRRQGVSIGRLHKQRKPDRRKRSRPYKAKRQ
row,SMILES,activity remaining (% of control)
1,CCCCCn1c(=O)c(C(=O)NCc2ccccn2)c(O)c2ccccc21,39.6% (active)
2,C=CCN1CCC2(C)c3cc(O)ccc3CC1[C@@H]2C (stereo partly drawn),96.1% (inactive)
3,COc1ccccc1OC(=O)c1ccc(C)c(S(=O)(=O)N2CCOCC2)c1,104% (inactive)
4,CCCCC[n+]1ccc(-c2cc[n+](CCCCC)cc2)cc1,101% (inactive)
5,O=C(O)C1C2CCC(O2)C1C(=O)O (stereo not drawn),97.4% (inactive)
6,Cc1ccc(Cn2c(C)c3cnn(CC(=O)N4CCC5(CC4)OCCO5)c(=O)c3c2C)cc1,105% (inactive)
7,CC(=O)c1c(O)c(C)c(O)c(Cc2c(O)c3c(c(C(=O)/C=C/c4ccccc4)c2O)OC(C)(C)C=C3)c1O,14.8% (active)
8,O=C1c2ccccc2C(=O)N1Cc1nc2ccccc2c(=O)n1-c1nccs1,84.5% (inactive)
